# Inconclusive results are not listed. Where a call stands in place of a potency, no number is given. Activity calls are given as the source filed them. The call rests on the fitted dose curve; in most records, active means well fitted cell-killing curve with a large enough effect in the repeat runs; inconclusive means weak or mixed curves, or effect the other way; inactive means flat fitted curve, though single readings scatter.
# Experiment: cAMP Responsive Elements (CRE) small molecule antagonists, cell-based qHTS assay: qHTS cell viability counter screen (AID 2060913); further: nearly all actives have a fitted effect of over 40% in size
# Conditions: CRE-bla HEK293T viability, CellTiter-Glo luminescence, 5 h; series mostly up to 92.4 µM
# Text: U.S. Tox21 Program National Center for Advancing Translational Sciences [NCATS] Division of Preclinical Innovation [DPI] U.S. Environmental Protection Agency [EPA] National Institutes of Environmental Health Sciences [NIEHS] National Toxicology Program [NTP] U.S. Food and Drug Administration [FDA] Tox21 Assay Overview: CREB (cyclic-AMP Responsive Element Binding Protein) is a cellular transcription factor. It binds to certain DNA sequences called cAMP Responsive Elements (CRE) and regulates the transcription of the genes. […] This cell line can be used to find agonists/antagonists of the cyclic AMP signaling pathway. The activation of the report gene under culture conditions can be detected by fluorescence intensity. This cell line has been used to screen the Tox21 10K compound library to identify agonists that induce oxidative stress. The cytotoxicity of the Tox21 compound library against the CRE-bla cell line was tested in parallel by measuring the cell viability using CellTiter-Glo assay (Promega, Madison, WI) in the same wells.
# Tox21 Assay Protocol Summary: CRE-bla Hek 293T cells were suspended in assay medium (DMEM containing 10% dialyzed FBS, 0.1 mM NEAA, 1 mM sodium pyruvate and 25 mM HEPES) and dispensed at 2,000 cells/4 uL /well into 1536-well black wall/clear bottom plates using a Multidrop Combi (ThermoFisher Scientific, Waltham, MA) dispenser. After the assay plates were incubated at 37 C/5% CO2 for 18 hrs, 23 nL of compounds dissolved in DMSO, positive controls or DMSO only was transferred to the assay plate by a pintool workstation (Kalypsys, San Diego, CA), followed by addition of 1 uL of 1.25uM NKH477 (0.25 uM as final concentration) in assay medium using a Flying Reagent Dispenser (Aurora Discovery, San Diego, CA). The plates were incubated at 37 C and 5% CO2 for 3 hrs. Then 1 uL of LiveBLAzer B/G FRET substrate (Invitrogen, Carlsbad, CA) was added to each well using Bioraptr Flying Reagent Dispenser (FRD, Aurora Discovery, San Diego, CA). The plates were incubated at room temperature for 2 h, then fluorescence intensities were measured using an Envision plate reader (PerkinElmer, Shelton, CT) at Excitation 405nm, Emission 460nm and 530nm. The % activity was determined from the ratio of 460nm/530nm. For cell viability readout that measures cytotoxicity, 4 uL /well of CellTiter-Glo reagent was added into the assay plates using Bioraptr FRD. After 30 min incubation at room temperature, the luminescence intensity in the assay plates was measured using a ViewLux (PerkinElmer, Shelton, CT) plate reader.
SMILES,Potency,"viability change, negative = cytotoxic"
CC(=O)O[C@H]1CC[C@@]2(C)C(=CC[C@@H]3[C@@H]2CC[C@]2(C)C(C(C)=O)=CC[C@@H]32)C1,inactive,–
COc1ccccc1OC(=O)Oc1ccccc1OC,inactive,–
O=C(O)c1ccc([N+](=O)[O-])cc1,inactive,–
CN(C)CCOCCN(C)C,inactive,–
CCCCOC(=O)c1ccccc1C(=O)OCC(CC)CCCC (stereo not given),inactive,–
C/C=C1/CC2C=CC1C2 (stereo not given),inactive,–
CC(=O)OCC(=O)NCCCOc1cccc(CN2CCCCC2)c1,inactive,–
O=C(O)CCCC[C@@H]1SC[C@@H]2NC(=O)N[C@@H]21,inactive,–
O=C(O)c1ccc(O)cc1,inactive,–
Nc1ccc2c(O)cc(S(=O)(=O)O)cc2c1,inactive,–
Cc1nc2sccn2c(=O)c1CCN1CCC(=C(c2ccc(F)cc2)c2ccc(F)cc2)CC1,inactive,–
CC(=O)OC1C2(C)CCC(C2)C1(C)C (stereo not given),inactive,–
C=CC(=O)OCCOC1C2CCC1C1CC=CC12 (stereo not given),–,9.26% [at 18.9 µM] (inactive)
OCCOc1cccc(OCCO)c1,inactive,–
COc1ccc2cc(CCC(C)=O)ccc2c1,inactive,–
CCC(COC(=O)CCS)(COC(=O)CCS)COC(=O)CCS,inactive,–
CC(C)C(=O)OC(=O)C(C)C,inactive,–
CC(=O)NS(=O)(=O)c1ccc(N)cc1,inactive,–
FC(F)(Cl)C(F)(Cl)Cl,inactive,–
COC(=O)c1cc(Cl)ccc1[N+](=O)[O-],inactive,–

SMILES,Potency,"viability change, negative = cytotoxic"
CC(C)c1ccc(C#N)cc1,inactive,–
CN[C@@H]1[C@@H](O)[C@@H](O[C@@H]2[C@H](O)[C@H](O[C@H]3OC(CN)=CC[C@H]3N)[C@@H](N)C[C@H]2N)OCC1(C)O (stereo not given in full),inactive,–
Oc1ccc2c(c1)OC[C@@H](N1CCC(O)(c3ccc(F)cc3)CC1)[C@H]2O,inactive,–
O=C1CCCC(=O)C1,inactive,–
O=C(CCCl)NCCc1ccccc1,inactive,–
NC(=O)NC(=O)Cc1ccccc1,inactive,–
O=C1NC(=O)[C@@H]2CC=CC[C@H]12,inactive,–
O=C1OC(CN2CCOCC2)CN1/N=C/c1ccc([N+](=O)[O-])o1 (stereo not given),inactive,–
Cc1ccc(O)c(O)c1,inactive,–
COc1c2occc2cc2ccc(=O)oc12,inactive,–
O=C1CCC(=O)O1,inactive,–
C=C(C)C(=O)OCC1CCCO1 (stereo not given),inactive,–
COc1cc2c(cc1OC)C(C(C(=O)N(CCc1ccc(OC)c(OC)c1OC)CCc1ccc(OC)c(OC)c1OC)c1ccccc1)=NCC2 (stereo not given),inactive,–
CC1(C)C(=O)N(Br)C(=O)N1Br,inactive,–
COCCO,inactive,–
O=S(=O)(O)CCS,inactive,–
COc1cccc(CCc2ccccc2OCC(CN(C)C)OC(=O)CCC(=O)O)c1 (stereo not given),inactive,–
OCCC(F)(F)C(F)(F)C(F)(F)C(F)(F)C(F)(F)C(F)(F)C(F)(F)C(F)(F)F,inactive,–
CC(C)(C)C(=O)c1ccccc1,inactive,–
CN(C)N=Nc1ccccc1,inactive,–

# — PubChem BioAssay (Tox21)
